The record followed here is PubChem BioAssay (NCI).

“And” between values parts separate entries of the source, which are not always exact repeats. Equal values may be shown once. About 83,000 compounds went through this panel and 20% of them were active in at least one assay; those are over-represented in the sample as a whole.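 Each cell line was grown in a 96-well plate and treated with one concentration of compound for 48 hours. Values below 10 were considered active.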 The source made the active and inactive calls.

The subject of the assay is UACC-62 melanoma. The assay can be described thus: NCI-60 one-dose screen, 48 h (100 = growth as untreated, 0 = no growth, -100 = all killed). The conditions noted are these: 10 µM unless noted.
For the molecule `O=C(CCc1ccccc1)ON1C(=S)NC(c2ccccc2)(c2ccccc2)C1=S`, the growth was -47.5% [100 µM] (active) and -5.8% [100 µM] (active).
The figure for `CC1=CC[C@@H]2[C@@H](CC[C@@]2(C)O)C(C)(C)[C@H]1CC[C@@H]1[C@@]2(C)CCC(=O)C(C)(C)O[C@@H]2CC[C@]1(C)O` is -76.1% [100 µM] (active) and -100% [100 µM] (active); for `CC1=C(C2=C(C)C(=O)C(=O)c3cc(C)ccc32)c2ccc(C)cc2C(=O)C1=O` it is -92.5% [100 µM] (active) and -100% [100 µM] (active); for `C=C1C(=O)OC2CC1C(OC(=O)/C=C/c1ccccc1)C/C(C)=C/CC/C(C)=C/CCC2(C)O` (stereo not drawn) it is -95.6% [100 µM] (active) and -90.1% [100 µM] (active).
The figure for `Cc1cc(O)c2c(c1)C(=O)C(c1c(C)cc3c(c1O)C(=O)C1OC1C3=O)=CC2=O` (stereo not drawn) is -91.9% [100 µM] (active) and -93.6% [100 µM] (active).
The figure for `O=Cc1ccc(-c2ccc(-c3ccc(CO)s3)o2)s1` is -65% [100 µM] (active) and -100% [100 µM] (active); for `Fc1cccc(F)c1C1SCc2nc3cc4ccccc4cc3n21` (stereo not drawn) it is 21.7% [100 µM] (inactive) and 19.9% [100 µM] (inactive).
Take `CC1(C)CCC2(C(=O)O)C(O)CC3(C)C(=CCC4C5(C)CCC(OC6OCC(O)C(O)C6OC6OCC(O)C(O)C6OC6OCC(O)C(OC7OC(CO)C(O)C(O)C7O)C6O)C(C)(C)C5CCC43C)C2C1` (stereo not drawn): the growth was 97.8% [100 µM] (inactive) and 5.39% [100 µM] (active).
With `Cc1c2c(c(C)c3c[n+](C)ccc13)Oc1ccccc1O2` the figure was -77.7% [100 µM] (active) and -100% [100 µM] (active).
The figure for `C=c1c2ccccc2oc2nc3[nH]c(N)c(C#N)c(N)c3c(=N)c12` is 44.5% [100 µM] (inactive) and 0.738% [100 µM] (active); for `CC1OC(OC2C(OC3CCC4(C)C(CCC5(C)C4CC=C4C6CC(C)(C)CCC6(C(=O)O)CCC45C)C3(C)CO)OCC(O)C2O)C(O)C(O)C1O` (stereo not drawn) it is -94% [100 µM] (active) and -96.7% [100 µM] (active).
With `CCOC(=O)C1C(C(C)C)C2(C#N)C(=N)OC1(C)C2(C#N)C#N` (stereo not drawn) the figure was -51.6% [100 µM] (active) and -86.9% [100 µM] (active); with `COc1ccc2c(c1)C(N)=C(c1ccccc1)C2=O`, 80.5% [100 µM] (inactive) and 28.2% [100 µM] (inactive).
